The results in this text go back to PubChem BioAssay (NCATS).

Records with an inconclusive call do not appear. Values without a mark were called inactive. Active and inactive are the calls of the source. Calls follow the shape of the dose curve; as a rule, active = well fitted curve in the direction sought with a large enough effect; inconclusive = small, poorly fitted or top-dose-only effect, or another doubt; inactive = no such curve, though single readings can be large; an effect the other way counts as inactive or inconclusive.

Test [1] has as its target Rap guanine nucleotide exchange factor 3 (Homo sapiens) (UniProt O95398). The test is described as follows: Confirmatory qHTS for agonist of cAMP-regulated guanine nucleotide exchange factor 3 (EPAC1) (AID 1645881).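 Also: EPAC1 catalysed release of BODIPY-GDP from Rap1B seen as fluorescence loss; 100% = effect of cAMP agonist control; nearly all actives have a fitted effect of over 75% in size.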 Conditions: EPAC1 Rap1B BODIPY-GDP exchange fluorescence; series mostly up to 154 µM. (In general: qHTS replaces the single test concentration by a dilution series.)

Test [2] concerns the target Rap guanine nucleotide exchange factor 4 (Homo sapiens) (UniProt Q8WZA2). The test is described as follows: Confirmatory qHTS for agonist of cAMP-regulated guanine nucleotide exchange factor 4 (EPAC2) (AID 1645884).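 Also: nucleotide exchange releases bodipy-GDP from Rap1 and this lowers its fluorescence; % is scaled to controls: 0 for no effect and ±100 for the full control effect; nearly all actives have a fitted effect of over 65% in size.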 The note with it: EPAC2 GEF activity, Rap1B-BODIPY-GDP fluorescence; series mostly up to 154 µM.
For test [3] the target is unchanged. The test is described as follows: Confirmatory qHTS for antagonist of cAMP-regulated guanine nucleotide exchange factor 4 (EPAC2) (AID 1645885). Also: nearly all actives have a fitted effect of over 25% in size. Also: potency is read from the fitted curve at half-maximal effect. As to activity change, negative = inhibition: % is scaled to controls: 0 for no effect and ±100 for the full control effect. Conditions: EPAC2 Rap1B-BODIPY-GDP exchange fluorescence, biochemical; series mostly up to 12.7 µM.
For test [4], the target named is Rap guanine nucleotide exchange factor 3 (Homo sapiens) (UniProt O95398). The test is described as follows: Counterscreen qHTS for antagonist of cAMP-regulated guanine nucleotide exchange factor 3 (EPAC1) (AID 1645888).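 Also: fluorescence loss as bound BODIPY-GDP is released from Rap1B; % of control where 0% means no effect.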 Conditions: Rap1B-BODIPY-GDP nucleotide exchange, fluorescence; series mostly up to 154 µM. An outline of the steps:
(§1)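 Rap1B–BODIPY-GDP (250 nM) with 50 uM GDP; compounds pin-transferred to 9.74 nM–152 uM final (activator) or from 7.32 nM upwards (inhibitor). Fluorescence Ex/Em 480/540 nm read at 5 and 30 min, then after adding cAMP or buffer, at room temperature.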
On the technique in general: Counterscreens check selectivity or assay interference.

Test [5] has the same target. The test is described as follows: Counterscreen qHTS for agonist of cAMP-regulated guanine nucleotide exchange factor 3 (EPAC1) (AID 1645889). Also: % of control where 0% means no effect; nearly all actives have a fitted effect of over 40% in size. Conditions: EPAC1 Rap1B-BODIPY-GDP exchange, fluorescence; series mostly up to 154 µM. An outline of the steps:
as §1

Sequence of Rap guanine nucleotide exchange factor 3 (Homo sapiens) (O95398 whole entry, looked up): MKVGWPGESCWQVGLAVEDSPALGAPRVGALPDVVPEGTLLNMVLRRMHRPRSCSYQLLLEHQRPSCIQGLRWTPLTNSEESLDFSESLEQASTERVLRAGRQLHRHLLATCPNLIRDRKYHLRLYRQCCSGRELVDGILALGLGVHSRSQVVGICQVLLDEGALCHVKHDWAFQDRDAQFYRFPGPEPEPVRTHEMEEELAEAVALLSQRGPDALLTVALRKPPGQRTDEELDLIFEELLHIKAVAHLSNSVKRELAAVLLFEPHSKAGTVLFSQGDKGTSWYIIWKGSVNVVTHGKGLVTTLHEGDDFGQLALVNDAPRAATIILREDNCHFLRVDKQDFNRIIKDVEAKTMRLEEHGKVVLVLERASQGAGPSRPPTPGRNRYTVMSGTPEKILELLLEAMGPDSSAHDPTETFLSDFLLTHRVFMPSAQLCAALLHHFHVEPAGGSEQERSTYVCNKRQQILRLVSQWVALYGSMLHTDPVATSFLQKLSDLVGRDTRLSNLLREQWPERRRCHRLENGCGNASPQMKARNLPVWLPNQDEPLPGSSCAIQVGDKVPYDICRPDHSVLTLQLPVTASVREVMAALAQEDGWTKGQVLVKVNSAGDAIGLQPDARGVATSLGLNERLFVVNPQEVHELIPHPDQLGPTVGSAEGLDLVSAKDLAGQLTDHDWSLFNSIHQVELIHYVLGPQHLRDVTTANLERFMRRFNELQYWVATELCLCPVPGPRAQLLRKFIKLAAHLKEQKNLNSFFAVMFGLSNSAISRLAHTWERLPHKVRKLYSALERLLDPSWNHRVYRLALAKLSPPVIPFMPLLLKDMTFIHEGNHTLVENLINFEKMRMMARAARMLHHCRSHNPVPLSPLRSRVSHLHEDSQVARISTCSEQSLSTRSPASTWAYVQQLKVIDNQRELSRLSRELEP
Sequence of Rap guanine nucleotide exchange factor 4 (Homo sapiens) (Q8WZA2 whole entry, looked up): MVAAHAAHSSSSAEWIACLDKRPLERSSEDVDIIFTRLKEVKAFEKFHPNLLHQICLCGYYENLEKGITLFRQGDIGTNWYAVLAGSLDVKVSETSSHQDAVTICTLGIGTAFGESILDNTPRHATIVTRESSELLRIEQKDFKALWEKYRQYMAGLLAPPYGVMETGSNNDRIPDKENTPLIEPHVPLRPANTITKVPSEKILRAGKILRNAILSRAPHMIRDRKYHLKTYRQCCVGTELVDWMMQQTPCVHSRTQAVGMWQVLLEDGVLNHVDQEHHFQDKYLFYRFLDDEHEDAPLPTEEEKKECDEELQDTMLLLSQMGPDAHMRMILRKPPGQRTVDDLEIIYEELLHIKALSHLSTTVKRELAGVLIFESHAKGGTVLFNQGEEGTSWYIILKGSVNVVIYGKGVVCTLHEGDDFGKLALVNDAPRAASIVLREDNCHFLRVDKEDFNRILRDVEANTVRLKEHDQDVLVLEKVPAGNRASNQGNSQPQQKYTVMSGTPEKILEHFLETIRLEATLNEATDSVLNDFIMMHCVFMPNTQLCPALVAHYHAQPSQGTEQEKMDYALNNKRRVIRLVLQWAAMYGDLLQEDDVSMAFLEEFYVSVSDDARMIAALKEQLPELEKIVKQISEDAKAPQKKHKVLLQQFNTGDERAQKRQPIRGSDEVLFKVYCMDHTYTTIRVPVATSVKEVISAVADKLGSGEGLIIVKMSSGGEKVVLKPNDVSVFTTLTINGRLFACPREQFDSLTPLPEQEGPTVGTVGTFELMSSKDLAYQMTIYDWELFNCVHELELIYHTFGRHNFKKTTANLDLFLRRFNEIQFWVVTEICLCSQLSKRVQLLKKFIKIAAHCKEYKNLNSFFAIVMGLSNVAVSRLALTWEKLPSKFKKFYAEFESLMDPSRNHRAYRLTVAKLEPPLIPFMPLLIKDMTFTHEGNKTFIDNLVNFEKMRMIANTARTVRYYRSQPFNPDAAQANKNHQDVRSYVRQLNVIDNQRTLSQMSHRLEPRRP

For the compound `C=CCc1ccccc1OCc1nc2ccccc2n1CC`, the Potency entry in test [1], in test [2], in test [3], in test [4] and in test [5] was “inactive” each time.

With `CCOC(=O)C1=C(N)OC2=C(C(=O)CCC2)C1c1sccc1C` (stereo not given), the Potency result in test [1] and in test [3] was “inactive” throughout. Also, the activation in test [2] was 4.2% [at 17.1 µM, percent relative to cAMP agonist control]; in test [5], -1.77% [at 30.8 µM]. Moreover, the activity change, negative = inhibition in test [4] was -19.9% [at 30.8 µM].

For `COc1ccccc1N1CCN(CC(O)COc2ccc(C)cc2C(C)(C)C)CC1` (stereo not given), the Potency entry in test [1], in test [2], in test [3], in test [4] and in test [5] was “inactive” throughout.

Consider `Cc1ccc(NC(=O)C2(C)CCN2CCc2ccccc2)cc1` (stereo not given), for which the Potency entry in test [1] and in test [3] was “inactive” in each case. Further, the activation in test [2] is -1.02% [at 17.1 µM, percent relative to cAMP agonist control]; in test [5], 6.12% [at 30.8 µM]. Further, the activity change, negative = inhibition in test [4] was 1.14% [at 30.8 µM].

With `COc1ccc(S(=O)(=O)Nc2ccccc2SC)cc1C`, the Potency result in test [1], in test [2], in test [4] and in test [5] was “inactive” throughout. For the same compound, in test [3], the Potency was 10.7 µM (active).

Turning to `CCN(c1ccc(NC(=O)CCc2nc3sc4c(c3c(=O)[nH]2)CCCC4)cc1)C(C)C`, the Potency result in test [1] and in test [3] was “inactive” in each case. Besides, the activation is -1.91% [at 17.1 µM, percent relative to cAMP agonist control] in test [2] and 2.05% [at 30.8 µM] in test [5]. Further, the activity change, negative = inhibition in test [4] was -10.9% [at 30.8 µM].

`O=C(O)C(Cc1c[nH]c2ccccc12)NS(=O)(=O)c1ccc2ccccc2c1` (stereo not given): the Potency entry in test [1], in test [2], in test [3], in test [4] and in test [5] was “inactive” in each case.

Take `NS(=O)(=O)c1ccc(CCNC(=O)Cc2ccc(S(=O)(=O)N3CCCC3)s2)cc1`: the Potency entry in test [1] and in test [3] was “inactive” in each case. In addition, the activation was 2.8% [at 17.1 µM, percent relative to cAMP agonist control] in test [2] and 24% [at 30.8 µM] in test [5]. In addition, in test [4], the activity change, negative = inhibition was 7.67% [at 30.8 µM].

For the compound `O=C(/C=C/c1ccco1)NC(=S)Nc1cccc(-c2nc3ccccc3o2)c1`, the Potency result in test [1] and in test [3] was “inactive” throughout. Further, the activation in test [2] is -2.07% [at 17.1 µM, percent relative to cAMP agonist control]; in test [5] it was 10.2% [at 30.8 µM]. In addition, in test [4], the activity change, negative = inhibition was -12.8% [at 30.8 µM].

Consider `NNc1cccc(C=Cc2ccccc2)cc1=O`, for which the Potency result in test [1] and in test [3] was “inactive” each time. The activation in test [2] was 0.393% [at 17.1 µM, percent relative to cAMP agonist control]; in test [5], 27.5% [at 30.8 µM]. For the same compound, the activity change, negative = inhibition in test [4] was -9.39% [at 30.8 µM].

`COc1ccc(/C=N\Nc2ccc([N+](=O)[O-])cc2)c(C(=O)O)c1OC`: the Potency result in test [1], in test [2], in test [3], in test [4] and in test [5] was “inactive” throughout.

Take `O=C(O)C/C(=C\c1cc(Cl)c2c(c1)OCO2)c1nc2ccccc2s1`: the Potency result in test [1] and in test [3] was “inactive” in each case. For the same compound, the activation in test [2] is -1.81% [at 17.1 µM, percent relative to cAMP agonist control]; in test [5] it was -1.83% [at 30.8 µM]. Moreover, the activity change, negative = inhibition in test [4] is -1% [at 30.8 µM].

`N#CC(c1nc2ccccc2nc1OCCO)S(=O)(=O)c1ccccc1` (stereo not given): the Potency result in test [1] and in test [3] was “inactive” in each case. Further, the activation is -1.2% [at 17.1 µM, percent relative to cAMP agonist control] in test [2] and 20.5% [at 30.8 µM] in test [5]. The activity change, negative = inhibition in test [4] was -25.3% [at 30.8 µM].

Turning to `COC(=O)c1nn(-c2ccccc2)c(Sc2ccc(OC)cc2)c1/C=N/O`, the Potency entry in test [1] and in test [3] was “inactive” in each case. In addition, the activation was -5.43% [at 17.1 µM, percent relative to cAMP agonist control] in test [2] and 23% [at 30.8 µM] in test [5]. The activity change, negative = inhibition in test [4] was -27.4% [at 30.8 µM].

Consider `CC(C)C[C@H]1CNC(=O)C(=O)N1C[C@@H]1CCCN1C[C@H](Cc1ccc(O)cc1)N1C[C@H](Cc2ccccc2)N(CC2CCCCC2)C(=O)C1=O`, for which the Potency result in test [1], in test [2], in test [4] and in test [5] was “inactive” in each case. In addition, the Potency in test [3] is 47.8 µM (active).

For `O=C(NNc1cc(N2CCOCC2)nc(N2CCOCC2)n1)c1ccc([N+](=O)[O-])cc1`, the Potency entry in test [1], in test [2], in test [3], in test [4] and in test [5] was “inactive” in each case.

As to `COC1=CC(=O)C(C2CC(=O)c3c(O)cc(O)cc3O2)=CC1=O` (stereo not given), the Potency result in test [1] and in test [3] was “inactive” each time. Further, the activation in test [2] was 9.22% [at 17.1 µM, percent relative to cAMP agonist control]; in test [5] it was 4.79% [at 30.8 µM]. The activity change, negative = inhibition in test [4] was -16% [at 30.8 µM].
